Measured values reported in PubChem BioAssay (NCI).
About 83,000 compounds went through this panel and 20% of them were active in at least one assay; those are over-represented in the sample as a whole.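 Single-concentration screen, 48 h exposure, 96-well plates. Endpoint: percent growth. Below 10 = active.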 Unmarked numbers belong to inactive results. The source made the active and inactive calls.

System: HL-60(TB) leukemia
Assay: NCI-60 one-dose screen, 48 h (100 = growth as untreated, 0 = no growth, -100 = all killed)
Conditions: 10 µM unless noted

Compound | growth
Fc1ccc(NCc2cn(-c3ccccc3)nc2-c2ccc(OCc3ccccc3)cc2)cc1Cl | 79.5%
CC1C(=NC(=O)c2cnccn2)C(C)C(c2ccc(Cl)cc2)NC1c1ccncc1 (stereo not given) | 108%
N#Cc1ncc(-c2ccc(C(F)(F)F)cc2)c(NC2CCCCCC2)n1 | 6.7% (active)
c1ccc2nc(Cn3c[n+](Cc4ccc5ccccc5n4)c4ccccc43)ccc2c1 | -40.1% (active)
Cc1nonc1-c1ccc2c(c1)OCO2 | 86.9%
CCOC(=O)c1cc(-c2ccccc2)nc(N)n1 | 101%
CCC(=O)Sc1ccccc1C(=O)Nc1ccc(Cl)cc1 | 37.6%
COc1ccc(NC(=O)CSc2nc3ccccc3c(=O)n2-c2ccccc2C(F)(F)F)c(OC)c1OC | 103%
Cc1cccc(-c2nc(C(C)C)sc2-c2ccnc(NCCCNS(=O)(=O)c3ccc(Cl)cc3)c2)c1 | 80.1%
COc1cc2c(cc1OCCCCCn1c(-c3ccc(OCc4ccccc4)cc3)nc3cc(N4CCOCC4)ccc31)N=C[C@@H]1CCCN1C2=O | 12.7%
N=c1ccn2c(n1)O[C@@H]1[C@@H](O)[C@H](CO)O[C@@H]12 | 84%
O=C(/C=C/c1ccccn1)c1ccccc1 | 1.48% (active)
CC1(C)OC(=O)C(=Cc2ccccc2Br)C(=O)O1 | 98.5%
CCN1C(=O)N(CC)C2C1NN=c1s/c(=C\c3ccc[nH]3)c(=O)n12 (stereo not given) | -48% (active)
[2H]c1cc2c(c([2H])c1F)/C(=C/c1[nH]c(C)c(C(=O)NCCN(CC)CC)c1C)C(=O)N2 | 4.9% (active)
CCOC(=O)c1c(C)nc2c(c1N)/C(=C/c1ccc(OC)cc1)C(=O)N2Cc1ccccc1 | 45.8%
Cc1cc(-c2nc3ccccc3s2)ccc1NC(=O)COc1ccc(Cl)cc1 | 99.1%
Nc1nc2ccc(CNc3ccc(C(=O)NC(CC(=O)O)C(=O)O)cc3)cc2c(=O)[nH]1 (stereo not given) | 4.48% (active)
C[n+]1ccc(C#N)c2ccccc21 | 70.3%
O=c1n(CC2CO2)c(=O)n(CC2CO2)n1CC1CO1 (stereo not given) | 7.91% (active)

Compound | growth
CC[C@H](Nc1nc(N)nc(C)c1C#N)c1nc2cccc(CN(C)c3ncc(C(=O)NO)cn3)c2c(=O)n1-c1ccccc1 | 0.763% (active)
Cc1cccc(C)c1NC(=O)Nc1ccccc1 | 104%
N#CSCc1c(Cl)cccc1Cl | 88.9%
CCCCNC(=O)Oc1ccc(/C(=C(\C)c2ccccc2)c2ccc(OCCN(CC)CC)cc2)cc1 | 21.3%
Cc1cccc2c(=O)c3c(sc12)c(NCc1ccccc1)nc1ccccc13 | 95.5%
CCOC(=O)CCN(CC(C)C)C(=S)Nc1ccccc1 | 97.2%
O=S(=O)(c1ccccc1)N1CCCc2ccccc21 | 103%
Cc1cc(Nc2nc(-c3ccc(F)cc3)nc3ccccc23)n[nH]1 | 39%
O=C(Nc1ncc([N+](=O)[O-])s1)c1cccc([N+](=O)[O-])c1 | 2.45% (active)
COC(=O)c1ccc(NC(=O)Nc2ccc(C(=O)OC)cc2)cc1 | 92.8%
COc1cc(C(=O)N2CCN(c3ccccc3OC)CC2)c(N)cc1OCCCN1CCN(c2ccccc2OC)CC1 | 85.3%
O=C(Nc1cc(Br)ccn1)c1cc2cc(Nc3nc(-c4ccccc4)nc4ccccc34)ccc2oc1=O | 87.3%
O=C(COc1cccc(/C=C2\Oc3ccccc3C2=O)c1)c1ccc([N+](=O)[O-])cc1 | 83.7%
COc1nc2ccccc2cc1/C=[N+](\[O-])c1ccccc1 | -18.5% (active)
COc1cc(N=Nc2cc(S(=O)(=O)O)cc3cc(S(=O)(=O)O)cc(O)c23)c(C)cc1N=Nc1c(S(=O)(=O)O)cc2cc(Nc3ccccc3)ccc2c1O | 93.6%
CCOC(=O)CC[C@H](NC(=O)c1ccc(N(C)Cc2cnc3nc(N)nc(N)c3n2)c2ccccc12)C(=O)OCC | 20.7%
COc1cc(Nc2ncccc2NC(=O)c2cn(Cc3cccc(Oc4ccccc4)c3)nn2)cc(OC)c1 | 64.6%
O=C(/C=C/C12c3ccccc3C(c3ccccc31)C1C(=O)NC(=O)C12)c1ccc(Br)cc1 (stereo not given) | 2.14% (active)
CC/C=C\C[C@H](O)C/C=C1/C(=O)C=C[C@@H]1C/C=C\CCCC(N)=O | -30.9% (active)
COc1ccc(C(=O)CC(c2ccccc2)C(C#N)c2ccccc2)cc1 (stereo not given) | 87.3%
